What all share (assay): NCI-60 one-dose screen, 48 h (100 = growth as untreated, 0 = no growth, -100 = all killed)
One assay relates to HCT-15 colon. The conditions noted are these: 10 µM unless noted.
The test system of the next assay is HT29 colon. The conditions noted are these: 10 µM unless noted.
The subject of the next assay is SNB-75 CNS. The conditions noted are these: 10 µM unless noted.
The subject of another assay is SNB-19 CNS. The conditions noted are these: 10 µM unless noted.
A further assay deals with U251 CNS. The conditions noted are these: 10 µM unless noted.
A further assay has as its system PC-3 prostate. The conditions noted are these: 10 µM unless noted.
The next assay concerns SK-MEL-5 melanoma. The conditions noted are these: 10 µM unless noted.
In the next assay the test system is UACC-62 melanoma. The conditions noted are these: 10 µM unless noted.
A further assay has as its system LOX IMVI melanoma. The conditions noted are these: 10 µM unless noted.
The test system of a further assay is SK-MEL-28 melanoma. The conditions noted are these: 10 µM unless noted.
Another assay deals with SK-MEL-2 melanoma. The conditions noted are these: 10 µM unless noted.
For a further assay, the system named is SN12C renal. The conditions noted are these: 10 µM unless noted.
Another assay relates to UO-31 renal. The conditions noted are these: 10 µM unless noted.
The subject of the next assay is ACHN renal. The conditions noted are these: 10 µM unless noted.
The subject of the next assay is CAKI-1 renal. The conditions noted are these: 10 µM unless noted.
The subject of another assay is A498 renal. The conditions noted are these: 10 µM.
For a further assay, the system named is HL-60(TB) leukemia. The conditions noted are these: 10 µM unless noted.
Another assay relates to TK-10 renal. The conditions noted are these: 10 µM unless noted.
In another assay the test system is CCRF-CEM leukemia. The conditions noted are these: 10 µM unless noted.
The subject of another assay is EKVX NSCLC. The conditions noted are these: 10 µM unless noted.

From PubChem BioAssay (NCI) come the findings set out here.

Compounds without any hit were thinned out: in the full panel of roughly 83,000, 20% have a hit.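 For each line, cells grew in 96-well plates with the test compound present at a single concentration for 48 hours.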 Values without a mark were called inactive. The source made the active and inactive calls. The calls were made as follows: active = growth percent below 10; inactive = the rest.

On to `O=C(O)CNC(=O)C(Cl)(Cl)Cl`, for which the growth is 96% in the assay with HCT-15 colon; 97.1% in the assay with HT29 colon; 85.1% in the assay on SNB-75 CNS; 100% with SNB-19 CNS; 84.8% in the assay on U251 CNS; 91.6% in the assay on PC-3 prostate. Further, the growth in the assay on SK-MEL-5 melanoma was 99%; with UACC-62 melanoma it was 102%; in the assay with LOX IMVI melanoma, 99%; in the assay with SK-MEL-28 melanoma it was 96.6%; with SK-MEL-2 melanoma, 111%; with SN12C renal, 100%. The growth in the assay on UO-31 renal is 87.6%; in the assay on ACHN renal, 92.7%; in the assay on CAKI-1 renal, 89.1%; in the assay with A498 renal, 96.2%; in the assay with HL-60(TB) leukemia, 80.8%.
As for `OCCCCCNC1CCCCC1`, the growth in the assay on HCT-15 colon was 96.1%; in the assay on HT29 colon, 90.7%; in the assay with SNB-75 CNS, 101%; with SNB-19 CNS, 112%; in the assay on U251 CNS, 101%; in the assay on PC-3 prostate, 101%. Further, the growth in the assay on SK-MEL-5 melanoma is 96.7%; with UACC-62 melanoma, 102%; in the assay with LOX IMVI melanoma, 101%; in the assay on SK-MEL-28 melanoma, 95%; with SK-MEL-2 melanoma, 80.7%; in the assay on SN12C renal, 105%. Besides, the growth with UO-31 renal is 87.5%; in the assay with TK-10 renal, 86.5%; in the assay on ACHN renal it was 94.1%; in the assay on CAKI-1 renal, 101%; in the assay with A498 renal it was 105%; in the assay with HL-60(TB) leukemia, 91.7%.
On to `O=C1C2CCC1C(N1CCCC1)CC2` (configuration not stated), for which the growth with HCT-15 colon was 98.6%; in the assay on HT29 colon it was 102%; in the assay on SNB-75 CNS it was 79.8%; in the assay with SNB-19 CNS, 102%; with U251 CNS, 100%; in the assay on PC-3 prostate, 93.1%. The growth in the assay on SK-MEL-5 melanoma was 99.9%; with UACC-62 melanoma, 96.6%; in the assay with LOX IMVI melanoma it was 97.8%; in the assay with SK-MEL-28 melanoma, 102%; in the assay with SK-MEL-2 melanoma, 103%; in the assay on SN12C renal it was 100%. In addition, the growth in the assay with UO-31 renal was 87.5%; with TK-10 renal it was 97.8%; in the assay with ACHN renal, 102%; with CAKI-1 renal, 97.7%; in the assay on A498 renal it was 92.2%; in the assay on HL-60(TB) leukemia, 97.2%. Besides, the growth with CCRF-CEM leukemia is 94.3%.
For `C[C@]12CC[C@@H]3c4ccc(Oc5nc(N6CC6)nc(N6CC6)n5)cc4CC[C@H]3[C@@H]1CCC2=O`, the growth in the assay with HCT-15 colon is 37.4%; in the assay on HT29 colon, 19.3%; in the assay with SNB-75 CNS it was 30.3%; in the assay on SNB-19 CNS, 48.8%; in the assay on U251 CNS it was 31.9%; with PC-3 prostate, 53.8%. For the same compound, the growth with SK-MEL-5 melanoma is 5.82% (active); in the assay with UACC-62 melanoma, 18.4%; with LOX IMVI melanoma, -63.1% (active); in the assay on SK-MEL-28 melanoma, 63.5%; in the assay with SK-MEL-2 melanoma it was 56.4%; with SN12C renal it was 21.5%. For the same compound, the growth in the assay with UO-31 renal was 28.6%; in the assay on ACHN renal, 16.3%; in the assay on CAKI-1 renal, 10.9%; in the assay on A498 renal, -18.5% (active); in the assay with HL-60(TB) leukemia, -35.6% (active); in the assay on CCRF-CEM leukemia, 3.37% (active).
Consider `O=C([O][Hg][c]1ccccc1)c1ccccc1`, for which the growth with HCT-15 colon is -62.7% (active); in the assay on HT29 colon, -14.8% (active); in the assay with SNB-75 CNS it was -4.27% (active); in the assay with SNB-19 CNS it was 56.8%; with U251 CNS, -31.9% (active); with PC-3 prostate it was 35.4%. For the same compound, the growth in the assay on SK-MEL-5 melanoma was 5.37% (active); in the assay on UACC-62 melanoma, -42.3% (active); in the assay on LOX IMVI melanoma it was -80.3% (active); in the assay on SK-MEL-28 melanoma, -61.1% (active); with SK-MEL-2 melanoma it was -33.3% (active); in the assay with SN12C renal, -85.4% (active). For the same compound, the growth in the assay with UO-31 renal is -92.2% (active); with TK-10 renal, -86.5% (active); in the assay on ACHN renal, -90.5% (active); in the assay with CAKI-1 renal, -89.3% (active); in the assay with A498 renal it was 40.7%; in the assay on CCRF-CEM leukemia, -33.8% (active).
For the compound `Nc1ncnc2n[nH]nc12`, the growth is 63.4% with HCT-15 colon; 79.7% in the assay on HT29 colon; 90.6% in the assay on SNB-75 CNS; 93.5% with SNB-19 CNS; 70.1% in the assay on U251 CNS; 64.5% in the assay with PC-3 prostate. Also, the growth in the assay on SK-MEL-5 melanoma is 72.5%; in the assay with UACC-62 melanoma it was 46.7%; in the assay on LOX IMVI melanoma, 43.9%; in the assay on SK-MEL-28 melanoma it was 87.6%; in the assay with SK-MEL-2 melanoma, 12.5%; with EKVX NSCLC it was 66.7%. Also, the growth in the assay on TK-10 renal was 61%; with ACHN renal, 46.5%; with CAKI-1 renal, 40.1%; in the assay on A498 renal, 51.4%; in the assay with HL-60(TB) leukemia it was 83.5%; in the assay on CCRF-CEM leukemia, 80.7%.
`CCC1(C)CC(CCNCc2ccccc2O)(c2ccc(C)cc2)CCO1` (configuration not stated): the growth is 98.3% in the assay on HCT-15 colon; 107% in the assay on HT29 colon; 91.8% in the assay on SNB-75 CNS; 102% with SNB-19 CNS; 99.1% in the assay on U251 CNS; 99.1% in the assay on PC-3 prostate. Also, the growth was 97.7% with SK-MEL-5 melanoma; 103% in the assay with UACC-62 melanoma; 99.8% in the assay on LOX IMVI melanoma; 106% in the assay with SK-MEL-28 melanoma; 104% in the assay with SK-MEL-2 melanoma; 105% in the assay with SN12C renal. Also, the growth in the assay on TK-10 renal was 106%; in the assay with ACHN renal, 102%; with CAKI-1 renal it was 106%; with A498 renal it was 103%; in the assay on HL-60(TB) leukemia, 97.3%; in the assay on CCRF-CEM leukemia, 103%.
`CC12CC(=O)C3(SC#N)C(CCC4=CC(=O)CCC43C)C1CCC2=O` (configuration not stated): the growth in the assay on HCT-15 colon is 34.5%; in the assay with HT29 colon, 64.2%; in the assay with SNB-75 CNS it was 93.6%; in the assay on SNB-19 CNS, 96%; in the assay with U251 CNS, 101%; in the assay on PC-3 prostate, 104%. In addition, the growth in the assay with SK-MEL-5 melanoma is 101%; in the assay on UACC-62 melanoma, 89.3%; in the assay on LOX IMVI melanoma, 80.8%; in the assay with SK-MEL-28 melanoma it was 94.7%; with SK-MEL-2 melanoma, 125%; in the assay on SN12C renal, 85%. The growth was 39% with UO-31 renal; 81.4% in the assay with TK-10 renal; 49.2% in the assay on ACHN renal; 93.5% in the assay on CAKI-1 renal; 95.3% in the assay on A498 renal; 43.2% with HL-60(TB) leukemia.
Consider `COc1cc(C=Nc2cc(Cl)cc(Cl)c2)ccc1N(CCCl)CCCl`, for which the growth with HCT-15 colon was 96.2%; in the assay on HT29 colon it was 81.5%; in the assay with SNB-75 CNS, 84.1%; in the assay with SNB-19 CNS, 89.8%; in the assay on U251 CNS it was 86.9%; in the assay with PC-3 prostate it was 63.1%. For the same compound, the growth with SK-MEL-5 melanoma is 93.9%; in the assay with UACC-62 melanoma it was 82.9%; in the assay on LOX IMVI melanoma, 78.7%; in the assay on SK-MEL-28 melanoma, 104%; with SK-MEL-2 melanoma it was 113%; with SN12C renal, 87.6%. Besides, the growth in the assay with UO-31 renal is 66.6%; in the assay on TK-10 renal, 148%; in the assay on ACHN renal, 63%; in the assay on CAKI-1 renal it was 63.3%; in the assay on A498 renal, 65.2%; in the assay with HL-60(TB) leukemia, 88.1%.
